Only some compounds are listed: those with a hit (about 3.1% of all), similar ones and a draw of the others.
HSF-1 act: HSF-1 activators, primary screen, NIH3T3-HGL cells, MG132 stress, luminescence, single point; NIH3T3-HGL HSF-1 luciferase reporter, 8 h; 100% = twice DMSO control signal; AID 504408, 2011; 300,000 tested, 1.7% active; activation, % at 9 µM;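 active = mean replicate activation of at least 50% with a set share of replicates each reaching 50%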;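 also: 0% = median of the neutral control wells and 100% = twice that signal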
HSF1 inhib: HSF1 inhibitors in luciferase reporter cells, primary screen, cell-based, NIH3T3, luminescence; NIH3T3-HGL HSE-luciferase, MG132-induced, luminescence 8 h; active compounds read low; activity change, negative = inhibition, % at 7.5 µM (by protocol); 300,000 tested, 0.77% active; AID 2098, 2009;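 active = more than half of replicate wells show activity change below -50%, luminescence cut by over half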;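 also: luciferase reports HSF-1 transcriptional activity via heat shock element; 0% = median of DMSO wells and -100% = zero luminescence signal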
HIF activator: HIF pathway transcriptional activators, primary screen, cell-based, U2OS HRE-luciferase, luminescence; U2OS HRE-luciferase reporter; normalized: DMSO 0%, desferrioxamine 100%; activation, % at 7.5 µM (by protocol); 300,000 tested, 0.32% active;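 active = mean activation of at least 10% of the iron chelator positive control signal, with at least half of replicates also reaching 10%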
HSP90 refold inh: HSP90 inhibitors, primary screen, cell lysate, luminescence; inhibition, % at 5.6 µM; 290,000 tested, 0.91% active; Heat shock protein HSP 90 (rabbit reticulocyte lysate; luciferase refolding); Rabbit reticulocyte lysate, luciferase refolding luminescence, 3 h;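 active = inhibition above the screen-wide mean plus 3 SD, computed separately per campaign, cut at about 16% in these data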;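 also: 0% = DMSO wells and 100% = 60 µM geldanamycin wells; inhibitors lower the luminescence because luciferase stays unfolded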
ARNT TACC3 PPI: disruptors of ARNT/TACC3 protein interaction, primary screen, biochemical, AlphaScreen, single concentration; AID 623870, 2012; Transforming acidic coiled-coil-containing protein 3 (Homo sapiens), Q9Y6A5; inhibition, % at 9.99 µM; 390,000 tested, 0.66% active; AlphaScreen His-ARNT PAS-B/GST-TACC3 binding, luminescence; TACC3 fragment carries E629A point mutation;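 active = mean inhibition of replicates at least 50% and at least half of replicates each reaching 50%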;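 also: 0% = complete ARNT plus TACC3 wells and 100% = ARNT alone without TACC3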
HSP90 inh confirm: HSP90 inhibitors, confirmation, cell lysate, luminescence | rabbit reticulocyte lysate, luciferase refolding luminescence, 3 h | inhibition, % at 5.9 µM | AID 1846, 2009 | shares compounds with HSP90 refold inh | 2,300 tested, 64% active; in the data active = inhibition above about 18%;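 also: 0% = vehicle wells and 100% = reference inhibitor wells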
FLuc counter: firefly luciferase inhibitors, HSP90 counter-screen, confirmation, artefact control for HSP90 inhibitor project, biochemical, luminescence, triplicate. shares compounds with HSP90 refold inh. purified native firefly luciferase. inhibition, % at 5.9 µM. 2,300 tested, 48% active. AID 1847, 2009;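 active = inhibition above the mean inhibition of all tested sample wells plus 3 SD, cut at about 10% in these data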;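 also: 0% = DMSO with luciferase and 100% = wells lacking luciferase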
Target sequence (P08659 whole entry, looked up): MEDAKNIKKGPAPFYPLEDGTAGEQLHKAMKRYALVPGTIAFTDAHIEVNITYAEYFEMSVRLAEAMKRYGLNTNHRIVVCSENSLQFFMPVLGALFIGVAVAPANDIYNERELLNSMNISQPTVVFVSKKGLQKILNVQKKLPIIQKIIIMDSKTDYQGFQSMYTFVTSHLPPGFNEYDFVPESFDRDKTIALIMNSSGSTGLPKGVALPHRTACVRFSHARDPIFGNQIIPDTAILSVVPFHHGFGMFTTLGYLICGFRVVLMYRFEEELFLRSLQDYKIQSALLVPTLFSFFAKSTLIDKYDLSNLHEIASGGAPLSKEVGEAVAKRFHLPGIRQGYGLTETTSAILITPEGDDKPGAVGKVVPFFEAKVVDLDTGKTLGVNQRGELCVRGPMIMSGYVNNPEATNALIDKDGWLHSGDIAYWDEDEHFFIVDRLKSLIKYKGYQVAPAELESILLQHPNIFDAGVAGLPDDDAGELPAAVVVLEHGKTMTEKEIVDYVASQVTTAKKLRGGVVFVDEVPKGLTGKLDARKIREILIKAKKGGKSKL
Active calls of the source: *; nt = not tested or not shown.

SMILES	HSF-1 act	HSF1 inhib	HIF activator	HSP90 refold inh	ARNT TACC3 PPI	HSP90 inh confirm	FLuc counter
N#CC1=C(N)Oc2n[nH]c(-c3cccs3)c2C1c1ccsc1 (stereo not drawn)	-5.6	-1.3	0.0	21.3*	28.3	4.4	1.0
CNC[C@H]1Oc2ccc(NS(=O)(=O)c3ccc(C)cc3)cc2C(=O)N([C@H](C)CO)C[C@@H]1C	nt	nt	nt	nt	-11.7	nt	nt
Cc1csc(NC(=O)c2cn3ccccc3n2)n1	-13.8	-18.4	-2.7	54.5*	42.9	70.2*	62.1*
CN(C)c1ccc2nc3ccc(=[N+](C)C)cc-3sc2c1	48.4	25.8	-1.0	14.9	nt	nt	nt
COc1nccc(C(F)(F)F)c1C(=O)NC(=O)Nc1c(C)cccc1C	9.0	1.9	0.2	1.9	0.3	nt	nt
C[C@@H]1CN([C@@H](C)CO)C(=O)c2cc(NS(=O)(=O)c3ccc(F)cc3)ccc2O[C@@H](C)CCCCO[C@@H]1CN(C)C(=O)c1ccccc1	nt	nt	nt	nt	-3.1	nt	nt
CC1(C)CC(=O)C(N=Nc2ccc(Br)cc2)=C(O)C1	13.6	2.2	-0.3	14.5	nt	nt	nt
Cc1csc(N/N=C/c2ccccn2)n1	3.0	-9.7	-0.6	48.2*	59.0*	52.6*	38.4*
COc1cc(/C=N/Nc2ccc(Cl)c(C(=O)O)c2)ccc1OC(=O)c1ccco1	-2.8	-4.4	-0.1	31.8*	10.0	71.4*	-17.7
C[C@@H]1CN([C@@H](C)CO)C(=O)Cc2cc(N(C)C)ccc2O[C@H]1CN(C)C(=O)Nc1ccc2c(c1)OCO2	nt	nt	nt	nt	1.6	nt	nt
Cc1c(OCc2ccc(C(=O)O)o2)ccc2c3c(c(=O)oc12)CCC3	-2.1	-9.1	-0.1	49.6*	-2.0	62.7*	13.4*
Cc1cccc(-c2cc3nc4c(c(N5CCOCC5)n3n2)CCCC4)c1	nt	nt	2.8	40.1*	21.4	59.0*	58.2*
O=C(Nc1cccc(F)c1)N1CCCCN2[C@H](CO)[C@@H](c3ccc(-c4ccccc4F)cc3)[C@H]2C1	nt	nt	nt	nt	21.5	nt	nt
CC1=NN(c2ccccc2)C(=O)/C1=C\N(O)c1ccccc1	13.6	8.9	-1.7	41.0*	14.4	79.7*	-17.4
O=C(Nc1ccc2c(c1)OCO2)N[C@H]1CC[C@H](CCNC(=O)C2CCCC2)O[C@@H]1CO	nt	nt	nt	nt	-3.6	nt	nt
CO[C@@H]1CN(C)C(=O)c2ccc(NS(=O)(=O)CC(F)(F)F)cc2OC[C@@H](C)N(C(=O)c2ccc3c(c2)OCO3)C[C@H]1C	nt	nt	nt	nt	1.9	nt	nt
Cc1ccc(-c2nnc(Nc3ccccc3)o2)cc1	-25.0	-7.0	-2.5	36.2*	-21.8	80.8*	71.5*
CCCCOc1ccc(-c2ncc(C(=O)O)c(C)n2)cc1	-30.3	-15.5	1.0	38.0*	-12.8	63.1*	18.1*
Cc1oc(C(=O)O)cc1COc1ccc2c3c(c(=O)oc2c1)CCC3	21.6	2.0	0.2	19.3*	3.9	8.2	-14.8
C[C@H](CO)N1C[C@H](C)[C@@H](CN(C)Cc2ccc3c(c2)OCO3)Oc2ccc(NS(C)(=O)=O)cc2CC1=O	nt	nt	nt	nt	-2.6	nt	nt
CCC(C)c1ccc2oc(-c3ccc(NC(=O)Cn4cnc5c(=O)n(C)c(=O)n(C)c54)cc3)nc2c1 (stereo not drawn)	-13.8	-19.7	10.4*	26.1*	-4.9	27.5*	17.5*
O=C(O)c1cccc(-n2c(O)c(C=C3N=c4ccccc4=N3)sc2=S)c1	-25.5	-25.7	-0.4	47.5*	18.6	66.4*	-1.5
CC(=O)NC(c1ccco1)c1cc(Cl)c2ccc(Cl)nc2c1O (stereo not drawn)	nt	nt	nt	nt	2.3	nt	nt
O=C(NCCCn1ccnc1)C(=O)NCC1OCCN1S(=O)(=O)c1ccc(Br)cc1 (stereo not drawn)	3.0	1.9	-0.1	0.4	1.5	nt	nt
CO[C@H]1CN(C)C(=O)c2cc(NC(=O)C3CC3)ccc2OC[C@H](C)N(C(=O)CN2CCOCC2)C[C@H]1C	nt	nt	nt	nt	-1.6	nt	nt
SMILES	HSF-1 act	HSF1 inhib	HIF activator	HSP90 refold inh	ARNT TACC3 PPI	HSP90 inh confirm	FLuc counter
COc1ccc(CCNC(=O)c2nnn(-c3ccc4c(c3)OCCO4)c2N)cc1OC	-77.6	-76.1*	-3.3	28.8*	-1.5	64.0*	66.1*
CCC(=O)Nc1ccc2c(c1)C(=O)N(C)[C@@H]1CC[C@H](CC(=O)NCCCN(C)C)O[C@H]1CO2	nt	nt	nt	nt	-5.6	nt	nt
C[C@@H]1CN([C@H](C)CO)C(=O)c2cc(C#Cc3ccccn3)cnc2O[C@H]1CN(C)C(=O)c1cnccn1	nt	nt	nt	nt	5.3	nt	nt
CCc1ccc(-c2cc(C(=O)Nn3cnnc3)c3ccccc3n2)cc1	-33.0	-24.5	-1.6	30.1*	-18.6	55.7*	30.3*
O=C(C[C@@H]1CC[C@@H]2[C@H](COC[C@@H](O)CN2C(=O)C2CC2)O1)NCc1ccncc1	nt	nt	nt	nt	-6.5	nt	nt
Nc1nc(NCc2ccco2)nc(N2CCCCCC2)c1[N+](=O)[O-]	-6.7	7.1	-0.1	0.1	5.0	nt	nt
C[C@@H]1CN([C@H](C)CO)C(=O)Cc2cc(NS(=O)(=O)c3ccc(Cl)cc3)ccc2O[C@H]1CN(C)C	nt	nt	nt	nt	-15.5	nt	nt
CCCCC(=O)Nc1cccc(NC(=O)c2ccc(Br)cc2)c1	-9.8	6.3	-0.4	-0.8	-25.9	nt	nt
CO[C@H]1CN(C)C(=O)c2ccc(NC(=O)C3CC3)cc2OC[C@H](C)N(C(=O)NC(C)C)C[C@H]1C	nt	nt	nt	nt	-5.0	nt	nt
O=C(N/N=C/c1ccco1)c1cc(-c2ccccc2)n[nH]1	19.7	-6.5	-53.1	-1.8	nt	nt	nt
COCC(=O)Nc1ccc2c(c1)OC[C@H](C)N(C(=O)c1ccncc1)C[C@@H](C)[C@H](OC)CN(C)C2=O	nt	nt	nt	nt	4.7	nt	nt
COc1ccsc1C(=O)Nc1ccc(F)cc1F	-0.3	-4.2	1.4	0.0	-4.7	nt	nt
C[C@H](CO)N1C[C@H](C)[C@H](CN(C)S(C)(=O)=O)Oc2c(NC(=O)Nc3ccc(C(F)(F)F)cc3)cccc2C1=O	nt	nt	nt	nt	8.1	nt	nt
COc1ccc2nc(NC(=O)c3ccccc3F)sc2c1	41.3	28.9	-1.7	18.2*	4.8	38.1*	31.4*
CCN(CC)c1ccc2cc(-c3nc4ccccc4[nH]3)c(=O)oc2c1	-42.2	-33.2	0.6	34.5*	-2.4	68.1*	67.3*
COc1cc(/C=N\NC(=O)OC(C)(C)C)ccc1OC(=O)c1ccco1	-3.0	2.7	0.5	0.5	5.8	nt	nt
Cc1ccc(/C(N)=N/OC(=O)c2ccc(C)cc2Cl)cc1	-70.4	-63.5*	0.4	27.7*	-6.9	60.2*	56.1*
CCn1cc(C(=O)NC2CCc3ccccc32)c(=O)c2ccc(C)nc21 (stereo not drawn)	20.3	-5.6	-0.1	26.8*	nt	-2.6	-8.8
O=C(Oc1ccc(Cl)c2cccnc12)N1CCOCC1	-16.0	-7.6	0.1	0.5	3.7	nt	nt
